About 79,000 compounds went through this panel and 15% of them were active in at least one assay; those are over-represented in the sample as a whole. Active and inactive are the calls of the source. Cut-off read from the data, not from the text of the source: active = growth inhibition above about 70%; inactive = the rest.
Experiments:
[1] = NCI Yeast Anticancer Drug Screen. Data for the rad52 strain (AID 147);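 note: 0% = growth of vehicle-treated control cultures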; conditions: S. cerevisiae rad52 mutant growth inhibition, active compounds read high
Procedure, shortened: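 Inhibition of yeast growth, referenced to vehicle controls, was the measured output for a strain with defective DNA damage repair.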

[2] = NCI Yeast Anticancer Drug Screen. Data for the wt1 strain (AID 149);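 note: 0% = growth of vehicle-treated wt1 cultures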; conditions: S. cerevisiae wt1 strain (SPY 50644) growth inhibition, active compounds read high
Procedure, shortened: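 Yeast wt1 strain exposed to compounds; growth inhibition measured relative to vehicle-treated controls.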

[3] = NCI Yeast Anticancer Drug Screen. Data for the rad50EPP+ strain (AID 151);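 note: 0% = growth of vehicle-treated control cultures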; conditions: S. cerevisiae rad50 mutant strain, active compounds read high
Procedure, shortened: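 Genetically defined yeast (rad50EPP+, DNA damage repair alteration) is grown with compound, and inhibition of growth is expressed relative to vehicle-treated controls.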

[4] = NCI Yeast Anticancer Drug Screen. Data for the rad50 strain (AID 155);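 note: 0% = growth of vehicle-only cultures of the same strain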; conditions: S. cerevisiae rad50 strain growth inhibition, active compounds read high
Procedure, shortened: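 Yeast carrying a defined DNA repair defect were exposed to test compounds, and growth was compared with vehicle-treated controls to give percent inhibition.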

[5] = NCI Yeast Anticancer Drug Screen. Data for the mec2-1 strain (AID 157); conditions: S. cerevisiae mec2-1 strain, active compounds read high
Procedure, shortened: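 Each compound was tested on mec2-1 yeast, a strain altered in DNA damage repair or cell cycle control. Growth inhibition is reported relative to vehicle.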

[6] = NCI Yeast Anticancer Drug Screen. Data for the rad14 strain (AID 159);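 note: 0% = growth of vehicle-treated control cultures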; conditions: S. cerevisiae rad14 strain growth inhibition, active compounds read high
Procedure, shortened: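 Yeast cells carrying a defined DNA-repair defect were exposed to compounds, and growth inhibition was calculated relative to vehicle-treated control cultures.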

[7] = NCI Yeast Anticancer Drug Screen. Data for the sgs1 mgt1 strain (AID 161);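 note: 0% = growth of cultures given vehicle only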; conditions: S. cerevisiae sgs1 mgt1 strain, active compounds read high
Procedure, shortened: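 Read-out: growth inhibition vs vehicle controls. Cells: mutant yeast strain deficient in DNA damage repair.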

[8] = NCI Yeast Anticancer Drug Screen. Data for the CLN2oe strain (AID 163);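 note: 0% = growth of vehicle-only control cultures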; conditions: S. cerevisiae CLN2oe strain, active compounds read high
Procedure, shortened: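 First, the altered yeast strain was treated with each compound; second, its growth was measured; finally, inhibition was derived by comparison with vehicle controls.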

[9] = NCI Yeast Anticancer Drug Screen. Data for the cln2 rad14 strain (AID 165);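 note: 0% = growth equal to vehicle treated cultures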; conditions: S. cerevisiae cln2 rad14 strain, active compounds read high
Procedure, shortened: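 Test compounds were added to cln2 rad14 yeast cultures; inhibition of growth was then determined by comparison with vehicle treatment.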

[10] = NCI Yeast Anticancer Drug Screen. Data for the bub3 strain (AID 167); conditions: S. cerevisiae bub3 mutant strain, active compounds read high
Procedure, shortened: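 Compounds were applied to a genetically altered yeast strain carrying a cell-cycle control defect. Growth inhibition was scored against vehicle-treated controls.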

[11] = NCI Yeast Anticancer Drug Screen. Data for the wt2 strain (AID 169);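 note: 0% = growth of vehicle-treated yeast cultures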; conditions: S. cerevisiae wt2 strain growth inhibition, active compounds read high
Procedure, shortened: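 The panel's yeast strains carry defined changes in DNA repair or cell cycle genes. Each strain is grown with compound, and growth loss is scored relative to vehicle.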

[12] = NCI Yeast Anticancer Drug Screen. Data for the mlh1 strain (AID 171);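 note: 0% = growth of vehicle-treated control cultures of the same strain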; conditions: S. cerevisiae mlh1 strain growth inhibition, active compounds read high
Procedure, shortened: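 Inhibition values reflect reduced yeast growth in the presence of compound, referenced to vehicle controls, using a strain chosen for its alteration in DNA repair or cell cycle control.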

[13] = NCI Yeast Anticancer Drug Screen. Data for the sgs1 strain (AID 173);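 note: 0% = growth of vehicle-only control cultures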; conditions: S. cerevisiae sgs1 mutant, active compounds read high
Procedure, shortened: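 Vehicle-treated cultures served as reference for growth inhibition of a yeast strain altered in DNA damage repair or cell cycle control after compound exposure.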

[14] = NCI Yeast Anticancer Drug Screen. Data for the mlh1 rad18 strain (AID 175); conditions: S. cerevisiae mlh1 rad18 strain growth inhibition, active compounds read high
Procedure, shortened: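 Inhibition values reflect reduced growth of mutant yeast versus vehicle-treated controls following compound exposure; the mutations affect DNA damage repair.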

[15] = NCI Yeast Anticancer Drug Screen. Data for the rad18 strain (AID 177); conditions: S. cerevisiae rad18 mutant growth inhibition, active compounds read high
Procedure, shortened: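 Steps: expose repair-mutant yeast to compound; measure growth; express as inhibition relative to vehicle control.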

[16] = at 5.0 µM (retest, dose inferred, filed as 0.5)
[17] = at 50.0 µM (retest, dose inferred, filed as 5.0)

Measured: growth inhibition

NC(=O)N1c2ccccc2C=Cc2ccccc21
active: [4]; [17] 99% | [5]; [17] 98% | [14]; [17] 100%
inactive: [1]; at 1.2 µM -35% | [1]; at 3.7 µM -36% | [1]; at 11.0 µM -38% | [1]; at 33.0 µM -49% | [1]; at 100.0 µM -41% | [2]; at 1.2 µM -20% | [2]; at 3.7 µM -16% | [2]; at 11.0 µM -24% | [2]; at 33.0 µM -24% | [2]; at 100.0 µM -44% | [3]; at 1.2 µM -49% | [3]; at 3.7 µM -73% | [3]; at 11.0 µM -63% | [3]; at 33.0 µM -91% | [3]; at 100.0 µM -65% | [4]; at 1.2 µM -39% | [4]; at 3.7 µM -14% | [4]; [16] 60% | [4]; at 11.0 µM -24% | [4]; at 33.0 µM -42% | [4]; at 50.0 µM -5.55% | [4]; at 100.0 µM -53% | [5]; at 1.2 µM -63% | [5]; at 3.7 µM -55% | [5]; [16] 63% | [5]; at 11.0 µM -55% | [5]; at 33.0 µM -69% | [5]; at 50.0 µM -3.4% | [5]; at 100.0 µM -68% | [6]; at 1.2 µM -42% | [6]; at 3.7 µM -28% | [6]; at 11.0 µM -41% | [6]; at 33.0 µM -37% | [6]; at 100.0 µM -37% | [7]; [16] -12% | [7]; [17] 29% | [7]; at 50.0 µM 15.4% | [8]; at 1.2 µM 5% | [8]; at 3.7 µM 19% | [8]; at 11.0 µM 15% | [8]; at 33.0 µM 7% | [8]; at 100.0 µM 0% | [9]; [16] 61% | [9]; [17] 38% | [9]; at 50.0 µM 9.25% | [10]; at 1.2 µM -26% | [10]; at 3.7 µM -34% | [10]; [16] -17% | [10]; at 11.0 µM -41% | [10]; at 33.0 µM -43% | [10]; [17] 3% | [10]; at 50.0 µM 15.3% | [10]; at 100.0 µM -39% | [11]; at 1.2 µM -25% | [11]; at 3.7 µM -30% | [11]; at 11.0 µM -37% | [11]; at 33.0 µM -38% | [11]; at 100.0 µM -43% | [12]; at 1.2 µM -45% | [12]; at 3.7 µM -31% | [12]; at 11.0 µM -40% | [12]; at 33.0 µM -62% | [12]; at 100.0 µM -55% | [13]; at 1.2 µM -78% | [13]; at 3.7 µM -54% | [13]; at 11.0 µM -51% | [13]; at 33.0 µM -52% | [13]; at 100.0 µM -45% | [14]; [16] 60% | [14]; at 50.0 µM -6.9% | [15]; at 1.2 µM -49% | [15]; at 3.7 µM -51% | [15]; at 11.0 µM -37% | [15]; at 33.0 µM -64% | [15]; at 100.0 µM -59%

Nc1ccc(CCl)cc1Cc1c(O)ccc2ccccc12
active: [3]; at 100.0 µM 74% | [5]; [17] 84% | [7]; at 50.0 µM 70.3%
inactive: [1]; at 1.2 µM 0% | [1]; at 3.7 µM 3% | [1]; at 11.0 µM 9% | [1]; at 33.0 µM 19% | [1]; at 100.0 µM 36% | [2]; at 1.2 µM -1% | [2]; at 3.7 µM 6% | [2]; at 11.0 µM 12% | [2]; at 33.0 µM 19% | [2]; at 100.0 µM 30% | [3]; at 1.2 µM 8% | [3]; at 3.7 µM 15% | [3]; at 11.0 µM 40% | [3]; at 33.0 µM 61% | [4]; at 1.2 µM 1% | [4]; at 3.7 µM 4% | [4]; [16] 6% | [4]; at 11.0 µM 8% | [4]; at 33.0 µM 13% | [4]; [17] 41% | [4]; at 50.0 µM 51.4% | [4]; at 100.0 µM 27% | [5]; at 1.2 µM 1% | [5]; at 3.7 µM 0% | [5]; [16] -6% | [5]; at 11.0 µM 6% | [5]; at 33.0 µM 13% | [5]; at 50.0 µM 37.2% | [5]; at 100.0 µM 33% | [6]; at 1.2 µM 1% | [6]; at 3.7 µM 3% | [6]; at 11.0 µM 8% | [6]; at 33.0 µM 16% | [6]; at 100.0 µM 29% | [7]; [16] 2% | [7]; [17] 64% | [8]; at 1.2 µM -3% | [8]; at 3.7 µM -7% | [8]; at 11.0 µM 3% | [8]; at 33.0 µM -1% | [8]; at 100.0 µM 34% | [9]; [16] 6% | [9]; [17] 61% | [9]; at 50.0 µM 29.3% | [10]; at 1.2 µM -4% | [10]; at 3.7 µM -2% | [10]; [16] 3% | [10]; at 11.0 µM 0% | [10]; at 33.0 µM 1% | [10]; [17] 43% | [10]; at 50.0 µM 55% | [10]; at 100.0 µM 27% | [11]; at 1.2 µM 1% | [11]; at 3.7 µM 6% | [11]; at 11.0 µM 16% | [11]; at 33.0 µM 23% | [11]; at 100.0 µM 32% | [12]; at 1.2 µM 1% | [12]; at 3.7 µM 2% | [12]; at 11.0 µM 5% | [12]; at 33.0 µM 8% | [12]; at 100.0 µM 31% | [13]; at 1.2 µM 1% | [13]; at 3.7 µM 1% | [13]; at 11.0 µM 10% | [13]; at 33.0 µM 21% | [13]; at 100.0 µM 38% | [15]; at 1.2 µM 1% | [15]; at 3.7 µM 1% | [15]; at 11.0 µM 7% | [15]; at 33.0 µM 16% | [15]; at 100.0 µM 33%

— PubChem BioAssay (NCI)
